# Assay results: PubChem BioAssay (NCI)
# Compounds without any hit were thinned out: in the full panel of roughly 79,000, 15% have a hit. A number with no mark means an inactive call. Activity calls are given as the source filed them. Cut-off read from the data, not from the text of the source: active = growth inhibition above about 70%; inactive = the rest.
# Tests used:
# [1] = NCI Yeast Anticancer Drug Screen. Data for the rad52 strain (AID 147);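 note: 0% = growth of vehicle-treated control cultures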; settings: S. cerevisiae rad52 mutant growth inhibition, active compounds read high
# Procedure, shortened: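 DNA repair-defective yeast; compound exposure; growth scored against vehicle controls.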
# [2] = NCI Yeast Anticancer Drug Screen. Data for the wt1 strain (AID 149);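 note: 0% = growth of vehicle-treated wt1 cultures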; settings: S. cerevisiae wt1 strain (SPY 50644) growth inhibition, active compounds read high
# Procedure, shortened: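 Readout: yeast growth inhibition, normalised to vehicle controls, in the wt1 strain exposed to test compounds.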
# [3] = NCI Yeast Anticancer Drug Screen. Data for the rad50EPP+ strain (AID 151);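 note: 0% = growth of vehicle-treated control cultures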; settings: S. cerevisiae rad50 mutant strain, active compounds read high
# Procedure, shortened: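 rad50EPP+ yeast treated with test compounds. Readout: growth vs vehicle control.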
# [4] = NCI Yeast Anticancer Drug Screen. Data for the mgt1 strain (AID 153); settings: S. cerevisiae mgt1 mutant growth inhibition, active compounds read high
# Procedure, shortened: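 Growth inhibition relative to vehicle controls was scored for the mgt1 yeast strain after compound exposure.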
# [5] = NCI Yeast Anticancer Drug Screen. Data for the rad50 strain (AID 155);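 note: 0% = growth of vehicle-only cultures of the same strain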; settings: S. cerevisiae rad50 strain growth inhibition, active compounds read high
# Procedure, shortened: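 Compounds were tested on a yeast strain with an engineered DNA damage repair alteration; the reported value is growth inhibition normalised to vehicle treatment.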
# [6] = NCI Yeast Anticancer Drug Screen. Data for the mec2-1 strain (AID 157); settings: S. cerevisiae mec2-1 strain, active compounds read high
# Procedure, shortened: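 Growth inhibition is read against vehicle-treated controls after compound exposure of the mec2-1 yeast strain, which is defective in DNA damage repair or cell cycle control.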
# [7] = NCI Yeast Anticancer Drug Screen. Data for the rad14 strain (AID 159);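 note: 0% = growth of vehicle-treated control cultures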; settings: S. cerevisiae rad14 strain growth inhibition, active compounds read high
# Procedure, shortened: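 Compound-treated yeast with a defined DNA-repair lesion; growth inhibition normalised to vehicle-treated cultures.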
# [8] = NCI Yeast Anticancer Drug Screen. Data for the CLN2oe strain (AID 163);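 note: 0% = growth of vehicle-only control cultures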; settings: S. cerevisiae CLN2oe strain, active compounds read high
# Procedure, shortened: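 Compound-treated yeast; growth vs vehicle ctrl = % inhibition. Genetically altered strain (cell-cycle control).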
# [9] = NCI Yeast Anticancer Drug Screen. Data for the cln2 rad14 strain (AID 165);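 note: 0% = growth equal to vehicle treated cultures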; settings: S. cerevisiae cln2 rad14 strain, active compounds read high
# Procedure, shortened: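 Growth inhibition, relative to vehicle-treated controls, is the read-out. The test organism is a yeast strain with defined genetic alterations, cln2 rad14.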
# [10] = NCI Yeast Anticancer Drug Screen. Data for the bub3 strain (AID 167); settings: S. cerevisiae bub3 mutant strain, active compounds read high
# Procedure, shortened: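 Growth of a checkpoint-deficient yeast mutant is measured after compound exposure. Values represent inhibition relative to vehicle.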
# [11] = NCI Yeast Anticancer Drug Screen. Data for the wt2 strain (AID 169);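 note: 0% = growth of vehicle-treated yeast cultures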; settings: S. cerevisiae wt2 strain growth inhibition, active compounds read high
# Procedure, shortened: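 Compound exposure of yeast; growth compared with vehicle controls; inhibition reported.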
# [12] = NCI Yeast Anticancer Drug Screen. Data for the mlh1 strain (AID 171);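 note: 0% = growth of vehicle-treated control cultures of the same strain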; settings: S. cerevisiae mlh1 strain growth inhibition, active compounds read high
# Procedure, shortened: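 Compounds are applied to a genetically altered yeast strain, and its growth is compared with that of vehicle-treated cultures to give percent inhibition.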
# [13] = NCI Yeast Anticancer Drug Screen. Data for the sgs1 strain (AID 173);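 note: 0% = growth of vehicle-only control cultures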; settings: S. cerevisiae sgs1 mutant, active compounds read high
# Procedure, shortened: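 Compounds applied to genetically altered yeast; growth compared with vehicle-treated cultures to give % inhibition.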
# [14] = NCI Yeast Anticancer Drug Screen. Data for the mlh1 rad18 strain (AID 175); settings: S. cerevisiae mlh1 rad18 strain growth inhibition, active compounds read high
# Procedure, shortened: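 Cells of a genetically altered yeast strain, deficient in DNA damage repair, were treated with compound. Their growth was then compared with that of vehicle-treated cultures to give inhibition.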
# [15] = NCI Yeast Anticancer Drug Screen. Data for the rad18 strain (AID 177); settings: S. cerevisiae rad18 mutant growth inhibition, active compounds read high
# Procedure, shortened: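 Compounds are applied to a repair-deficient yeast strain, and growth is compared with that of vehicle-treated cultures to give percent inhibition.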
# [16] = NCI Yeast Anticancer Drug Screen. Data for the sgs1 mgt1 strain (AID 161);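 note: 0% = growth of cultures given vehicle only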; settings: S. cerevisiae sgs1 mgt1 strain, active compounds read high
# Procedure, shortened: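 Growth of a repair-deficient yeast mutant was monitored after compound treatment and expressed as inhibition relative to vehicle-treated cultures.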
# [17] = at 5.0 µM (retest, dose inferred, filed as 0.5)
# [18] = at 50.0 µM (retest, dose inferred, filed as 5.0)
structure (smiles),measurement,setting,value
O=C1C=C(Cl)C(=O)C(c2ccc(Cl)cc2)=C1,growth inhibition,[1]; at 1.2 µM,-33%
same,growth inhibition,[1]; at 3.7 µM,-7%
same,growth inhibition,[1]; at 11.0 µM,11%
same,growth inhibition,[1]; at 33.0 µM,98% (active)
same,growth inhibition,[1]; at 100.0 µM,96% (active)
same,growth inhibition,[2]; at 1.2 µM,1%
same,growth inhibition,[2]; at 3.7 µM,5%
same,growth inhibition,[2]; at 11.0 µM,21%
same,growth inhibition,[2]; at 33.0 µM,97% (active)
same,growth inhibition,[2]; at 100.0 µM,97% (active)
same,growth inhibition,[3]; at 1.2 µM,40%
same,growth inhibition,[3]; at 3.7 µM,49%
same,growth inhibition,[3]; at 11.0 µM,83% (active)
same,growth inhibition,[3]; at 33.0 µM,98% (active)
same,growth inhibition,[3]; at 100.0 µM,96% (active)
same,growth inhibition,[4]; at 1.2 µM,2%
same,growth inhibition,[4]; at 3.7 µM,39%
same,growth inhibition,[4]; at 11.0 µM,82% (active)
same,growth inhibition,[4]; at 33.0 µM,98% (active)
same,growth inhibition,[4]; at 100.0 µM,97% (active)
same,growth inhibition,[5]; at 1.2 µM,-4%
same,growth inhibition,[5]; at 3.7 µM,-1%
same,growth inhibition,[5]; [17],21%
same,growth inhibition,[5]; at 11.0 µM,44%
same,growth inhibition,[5]; at 33.0 µM,97% (active)
same,growth inhibition,[5]; [18],97% (active)
same,growth inhibition,[5]; at 50.0 µM,91.5% (active)
same,growth inhibition,[5]; at 100.0 µM,97% (active)
same,growth inhibition,[6]; at 1.2 µM,0%
same,growth inhibition,[6]; at 3.7 µM,34%
same,growth inhibition,[6]; [17],21%
same,growth inhibition,[6]; at 11.0 µM,67%
same,growth inhibition,[6]; at 33.0 µM,98% (active)
same,growth inhibition,[6]; [18],99% (active)
same,growth inhibition,[6]; at 50.0 µM,92.5% (active)
same,growth inhibition,[6]; at 100.0 µM,97% (active)
same,growth inhibition,[7]; at 1.2 µM,11%
same,growth inhibition,[7]; at 3.7 µM,23%
same,growth inhibition,[7]; at 11.0 µM,42%
same,growth inhibition,[7]; at 33.0 µM,95% (active)
same,growth inhibition,[7]; at 100.0 µM,96% (active)
same,growth inhibition,[8]; at 1.2 µM,31%
same,growth inhibition,[8]; at 3.7 µM,32%
same,growth inhibition,[8]; at 11.0 µM,69%
same,growth inhibition,[8]; at 33.0 µM,98% (active)
same,growth inhibition,[8]; at 100.0 µM,96% (active)
same,growth inhibition,[9]; [17],24%
same,growth inhibition,[9]; [18],98% (active)
same,growth inhibition,[9]; at 50.0 µM,90.8% (active)
same,growth inhibition,[10]; at 1.2 µM,5%
same,growth inhibition,[10]; at 3.7 µM,20%
same,growth inhibition,[10]; [17],6%
same,growth inhibition,[10]; at 11.0 µM,62%
same,growth inhibition,[10]; at 33.0 µM,98% (active)
same,growth inhibition,[10]; [18],98% (active)
same,growth inhibition,[10]; at 50.0 µM,91.8% (active)
same,growth inhibition,[10]; at 100.0 µM,94% (active)
same,growth inhibition,[11]; at 1.2 µM,-27%
same,growth inhibition,[11]; at 3.7 µM,-9%
same,growth inhibition,[11]; at 11.0 µM,13%
same,growth inhibition,[11]; at 33.0 µM,94% (active)
same,growth inhibition,[11]; at 100.0 µM,96% (active)
same,growth inhibition,[12]; at 1.2 µM,34%
same,growth inhibition,[12]; at 3.7 µM,61%
same,growth inhibition,[12]; at 11.0 µM,84% (active)
same,growth inhibition,[12]; at 33.0 µM,97% (active)
same,growth inhibition,[12]; at 100.0 µM,96% (active)
same,growth inhibition,[13]; at 1.2 µM,18%
same,growth inhibition,[13]; at 3.7 µM,37%
same,growth inhibition,[13]; at 11.0 µM,66%
same,growth inhibition,[13]; at 33.0 µM,98% (active)
same,growth inhibition,[13]; at 100.0 µM,96% (active)
same,growth inhibition,[14]; [17],39%
same,growth inhibition,[14]; [18],97% (active)
same,growth inhibition,[14]; at 50.0 µM,91.6% (active)
same,growth inhibition,[15]; at 1.2 µM,16%
same,growth inhibition,[15]; at 3.7 µM,-4%
same,growth inhibition,[15]; at 11.0 µM,53%
same,growth inhibition,[15]; at 33.0 µM,96% (active)
same,growth inhibition,[15]; at 100.0 µM,97% (active)
CC12C(=O)OC(=O)C(c3ccccc31)c1ccccc12,growth inhibition,[1]; at 1.2 µM,-8%
same,growth inhibition,[1]; at 3.7 µM,-2%
same,growth inhibition,[1]; at 11.0 µM,-12%
same,growth inhibition,[1]; at 33.0 µM,-4%
same,growth inhibition,[1]; at 100.0 µM,3%
same,growth inhibition,[2]; at 1.2 µM,2%
same,growth inhibition,[2]; at 3.7 µM,-2%
same,growth inhibition,[2]; at 11.0 µM,4%
same,growth inhibition,[2]; at 33.0 µM,2%
same,growth inhibition,[2]; at 100.0 µM,9%
same,growth inhibition,[3]; at 1.2 µM,-11%
same,growth inhibition,[3]; at 3.7 µM,-25%
same,growth inhibition,[3]; at 11.0 µM,-30%
same,growth inhibition,[3]; at 33.0 µM,19%
same,growth inhibition,[3]; at 100.0 µM,9%
same,growth inhibition,[4]; at 1.2 µM,-7%
same,growth inhibition,[4]; at 3.7 µM,-9%
same,growth inhibition,[4]; at 11.0 µM,-5%
same,growth inhibition,[4]; at 33.0 µM,-4%
same,growth inhibition,[4]; at 100.0 µM,-6%
same,growth inhibition,[5]; at 1.2 µM,-18%
same,growth inhibition,[5]; at 3.7 µM,-17%
same,growth inhibition,[5]; [17],43%
same,growth inhibition,[5]; at 11.0 µM,-16%
same,growth inhibition,[5]; at 33.0 µM,-16%
same,growth inhibition,[5]; [18],21%
same,growth inhibition,[5]; at 50.0 µM,98.3% (active)
same,growth inhibition,[5]; at 100.0 µM,20%
same,growth inhibition,[6]; at 1.2 µM,-5%
same,growth inhibition,[6]; at 3.7 µM,-6%
same,growth inhibition,[6]; [17],47%
same,growth inhibition,[6]; at 11.0 µM,-5%
same,growth inhibition,[6]; at 33.0 µM,-5%
same,growth inhibition,[6]; [18],28%
same,growth inhibition,[6]; at 50.0 µM,91% (active)
same,growth inhibition,[6]; at 100.0 µM,-2%
same,growth inhibition,[7]; at 1.2 µM,-4%
same,growth inhibition,[7]; at 3.7 µM,-9%
same,growth inhibition,[7]; at 11.0 µM,0%
same,growth inhibition,[7]; at 33.0 µM,2%
same,growth inhibition,[7]; at 100.0 µM,8%
same,growth inhibition,[16]; [17],33%
same,growth inhibition,[16]; [18],21%
same,growth inhibition,[16]; at 50.0 µM,97.2% (active)
same,growth inhibition,[8]; at 1.2 µM,-9%
same,growth inhibition,[8]; at 3.7 µM,-8%
same,growth inhibition,[8]; at 11.0 µM,-10%
same,growth inhibition,[8]; at 33.0 µM,-11%
same,growth inhibition,[8]; at 100.0 µM,-10%
same,growth inhibition,[10]; at 1.2 µM,-7%
same,growth inhibition,[10]; at 3.7 µM,-5%
same,growth inhibition,[10]; [17],28%
same,growth inhibition,[10]; at 11.0 µM,-8%
same,growth inhibition,[10]; at 33.0 µM,-5%
same,growth inhibition,[10]; [18],49%
same,growth inhibition,[10]; at 50.0 µM,68.1%
same,growth inhibition,[10]; at 100.0 µM,2%
same,growth inhibition,[11]; at 1.2 µM,-7%
same,growth inhibition,[11]; at 3.7 µM,-5%
same,growth inhibition,[11]; at 11.0 µM,11%
same,growth inhibition,[11]; at 33.0 µM,9%
same,growth inhibition,[11]; at 100.0 µM,7%
same,growth inhibition,[12]; at 1.2 µM,-11%
same,growth inhibition,[12]; at 3.7 µM,-9%
same,growth inhibition,[12]; at 11.0 µM,-7%
same,growth inhibition,[12]; at 33.0 µM,-6%
same,growth inhibition,[12]; at 100.0 µM,-6%
same,growth inhibition,[13]; at 1.2 µM,-12%
same,growth inhibition,[13]; at 3.7 µM,-8%
same,growth inhibition,[13]; at 11.0 µM,-1%
same,growth inhibition,[13]; at 33.0 µM,2%
same,growth inhibition,[13]; at 100.0 µM,11%
same,growth inhibition,[14]; [17],58%
same,growth inhibition,[14]; [18],54%
same,growth inhibition,[14]; at 50.0 µM,93.6% (active)
same,growth inhibition,[15]; at 1.2 µM,-8%
same,growth inhibition,[15]; at 3.7 µM,-10%
same,growth inhibition,[15]; at 11.0 µM,-5%
same,growth inhibition,[15]; at 33.0 µM,0%
same,growth inhibition,[15]; at 100.0 µM,-7%
